We go through 40 compounds from PubChem BioAssay (NCATS).

The structures appear in SMILES notation. Records with an inconclusive call do not appear. Unmarked numbers belong to inactive results. Calls of active or inactive are those of the source. The call rests on the fitted dose curve; in most records, active means well fitted inhibition curve with a large enough effect; inconclusive means small, poorly fitted or top-dose-only effect; inactive means no such curve, though single readings can be large or run the other way.
Potency means the concentration at half of the fitted maximal effect.

The nature of this assay: BET inhibitor-based combinations targeting novel dependencies in MECOM-rearranged (r) AML: OCI-AML3 cell line (AID 2202232). Further: nearly all actives have a fitted effect of over 35% in size. To be noted: CellTiter-Glo luminescence, 48 h; Potency: OCI-AML3 viability; series mostly up to 46 µM; viability (% of control): at the top concentration. From the text:
Ecotropic viral insertion site 1 (EVI1) is located on chromosome 3q26.2 as part of the MECOM (MDS and EVI1 complex) locus. Under normal hematopoiesis, EVI1 is a regulator of hematopoietic stem cell maintenance and self-renewal and EVI1 levels decrease as the cells differentiate. In approximately 5-10% of de novo acute myeloid leukemia (AML) EVI1 is aberrantly expressed, including Chromosomal inv(3)(q21;q26.2) or t(3;3)(q21;q26.2) alterations (MECOM-r) that account for about 50% of AML with EVI1 overexpression 31. AMLs with high levels of EVI1 have a poor prognosis and an overall survival time averaging between 10-14 months. EVI1 overexpression confers resistance in leukemia cells, highlighting the need to develop new targeted therapies for EVI1 overexpressing AMLs.
Here, we performed an unbiased chemical drug screening by evaluating the single agent activity of a collection of 2,480 oncology-focused, approved and investigational drugs (NCATS Mechanism Interrogation Plates, MIPE v5.0) against a panel of seven AML cell lines. These included four MECOM-r cell-lines (AML-191, AML-194, UCSD-AML1 and HNT-34) and three non-MECOM-r AMLs (MV4-11, OCI-AML3 and SET-2). Exploiting the mechanistic redundancy built in the library, we identified target-level sensitivities in MECOM-r AML cells and relative activity as compared to other AML subtypes.
A collection of 2480 mechanistically annotated dugs (MIPE v5.0) was used to screen four 3q26.2 rearranged AML cell lines and three non-3q26.2 rearranged AML cell lines. This library purposely exploits redundancy by including multiple inhibitors of key onco-targets, while simultaneously encompassing mechanistic diversity, targeting more than 800 distinct mechanisms of action. Briefly, cells were seeded in 5 uL of growth media using a Multidrop Combi dispenser into 1536 well white polystyrene tissue culture treated plates (Corning) at a density of 500cells/well. For each cell-line, for each of the 2480 drugs in MIPE v5.0 library, an 11-point dose curve was generated via a 1536 pin-tool. Plates were incubated for 48 hr at standard incubator conditions, covered by a stainless steel gasketed lid to prevent evaporation. Cell viability was determined by luminescence based, Cell Titer Glo assay (Promega). In detail, 3 uL of Cell Titer Glo were added to each well and plates were incubated at room temperature for 15 min with a stainless-steel lid in place. Luminescence readings were taken using a Viewlux (PerkinElmer) with a 2 s exposure time per plate. Compound dose-response curves were normalized to DMSO and empty well controls on each plate. Quantitative drug activity data from dose-response curves was determined utilizing area Under the Curve (AUC) and Z-transformed AUC (Z-AUC, a mean-centering transformation applied to each individual cell-line screened).
For orientation: In ATP-based viability assays light output follows the ATP content of the culture.
Regarding `C=C1C[C@@]2(O)O[C@@]3(C[C@H]2C(C)C)[C@@H](C)CC[C@@H]13`, the “viability (% of control)” value was 97.7%.
Consider `NC(=O)N1CCC(CC(=O)N2CCC([C@H]3c4ncc(Br)cc4CCc4cc(Cl)cc(Br)c43)CC2)CC1`, for which the Potency was 1.18 µM (active).
Still for that read-out and setting: then `C[C@H]1COC2=C1C(=O)C(=O)c1c2ccc2c1CCCC2(C)C`, with 20.9 µM (active); and `c1ccc2c(-c3cnn4cc(-c5ccc(N6CCNCC6)cc5)cnc34)ccnc2c1`, with 2.95 µM (active).
Same read-out and setting: then `Nc1nc(Nc2ccc(S(N)(=O)=O)cc2)nn1C(=O)c1c(F)cccc1F`, with 2.95 µM (active).
For the compound `CC(C)(OCc1nn(Cc2ccccc2)c2ccccc12)C(=O)O`, the “viability (% of control)” value was 111%.
On to `CN(C)CC/C=C1/c2ccccc2COc2ccc(CC(=O)O)cc21`, for which the “viability (% of control)” value was 111%.
On the same count and under the same terms, the figure for `O=c1[nH]cnc2[nH]ncc12` is 107%.
Still for that read-out and setting: the figure for `CNNCc1ccc(C(=O)NC(C)C)cc1` is 117%; for `NNC(=O)c1ccncc1` it is 115%.
For `O=C(/C=C/C=C/c1ccc2c(c1)OCO2)N1CCCCC1`, the Potency was 18.6 µM (active).
Still for that read-out and setting: then `O=C(O)c1ccc(-n2nc(-c3ccccc3O)nc2-c2ccccc2O)cc1`, with 14.8 µM (active).
Turning to `O=C(C1CCCCC1)N1CC(=O)N2CCc3ccccc3C2C1` (stereo not given), the “viability (% of control)” value was 96.5%.
For `Cc1nc2c([nH]1)CCN(C(=O)c1ccc(NC(=O)c3ccccc3-c3ccccc3)cc1)c1ccccc1-2`, the Potency was 14.8 µM (active).
Take `CCCn1c(=O)c2[nH]c(-c3cnn(Cc4cccc(C(F)(F)F)c4)c3)nc2n(CC)c1=O`: the “viability (% of control)” value was 118%.
Same read-out and setting: the figure for `CN1c2cc(O)c(N=NC(N)=O)cc2CC1S(=O)(=O)O` (stereo not given) is 64.5%.
Still for that read-out and setting: the figure for `O=S(=O)(O)CCSSCCS(=O)(=O)O` is 117%.
Consider `COc1ccc(CNc2nc(N(CCO)CCO)nc3c2ncn3C(C)C)cc1`, for which the Potency is 8.33 µM (active).
As to `O=C(O)c1cn(-c2ccc(F)cc2)c2cc(N3CCNCC3)c(F)cc2c1=O`, the “viability (% of control)” value is 80.5%.
As to `CC[C@]12C=CCN3CC[C@@]4(c5cc([C@@]6(C(=O)OC)C[C@H]7C[C@@H](C(C)(F)F)CN(Cc8c6[nH]c6ccccc86)C7)c(OC)cc5N(C)[C@H]4[C@@](O)(C(=O)OC)[C@@H]1OC(C)=O)[C@@H]32`, the Potency is 0.124 µM (active).
Still for that read-out and setting: the figure for `CCCCCCOC(=O)NC(=N)c1ccc(NCc2nc3cc(C(=O)N(CCC(=O)OCC)c4ccccn4)ccc3n2C)cc1` is 8.33 µM (active); for `CC(N[C@H]1CCCC[C@H]1NC(=O)c1ccc(Cl)cc1)c1cccc2ccccc12` (stereo not given in full) it is 16.6 µM (active).
Consider `COc1cc(C[C@@H](CO)[C@H](CO)Cc2ccc(O)c(OC)c2)ccc1O`, for which the “viability (% of control)” value is 111%.
For `Cn1cc(-c2ccc(S(=O)(=O)n3ccc(/C=C/C(=O)Nc4ccccc4N)c3)cc2)cn1`, the Potency was 1.18 µM (active).
Still for that read-out and setting: the figure for `NC(=O)Nc1sc(-c2ccc(F)cc2)cc1C(N)=O` is 2.35 µM (active).
Regarding `O=C(NNc1ccccc1)c1ccncc1`, the “viability (% of control)” value was 111%.
Consider `COC(=O)[C@H](c1ccccc1Cl)N1CCc2sccc2C1`, for which the “viability (% of control)” value is 109%.
With `C[C@]12C=CC(=O)C=C1CC[C@@H]1[C@@H]2[C@@H](O)C[C@@]2(C)[C@H]1CC[C@]2(O)C(=O)CO`, the “viability (% of control)” value was 124%.
On to `O=C1C[C@@H](c2ccc(O)cc2)Oc2cc(O)cc(O)c21`, for which the “viability (% of control)” value was 91.6%.
For `COc1ccc(F)c(F)c1C(=O)c1cnc(NC2CCN(S(C)(=O)=O)CC2)nc1N`, the Potency was 1.86 µM (active).
Turning to `C1CCC(C(CC2CCCCN2)C2CCCCC2)CC1` (stereo not given), the Potency is 6.61 µM (active).
Still for that read-out and setting: then `COc1cc(OC)c2c(=O)[nH]c(-c3cc(C)c(OCCO)c(C)c3)nc2c1`, with 14.8 µM (active).
Still for that read-out and setting: then `C=C1C(=O)[C@@]23C(CC[C@@H]1[C@H]2O)[C@@]12CO[C@]3(O)[C@@H](O)[C@@H]1C(C)(C)CC[C@@H]2O` (stereo not given in full), with 3.32 µM (active); and `CC(C)c1c(C(=O)Nc2ccccc2)c(-c2ccccc2)c(-c2ccc(F)cc2)n1CC[C@@H](O)C[C@@H](O)CC(=O)O`, with 3.23 µM (active).
Regarding `OC[C@@H](O)[C@@H](O)[C@H](O)[C@@H](O)CO`, the “viability (% of control)” value is 102%.
With `CC[C@H](CC#N)OC(=O)N[C@@H](C)c1cccc(NC(=O)Nc2ccc(-c3cnco3)c(OC)c2)c1`, the Potency was 0.468 µM (active).
For the compound `c1ccc(CNc2nc(N3CCOc4ccccc43)nc3c2CCCC3)cc1`, the “viability (% of control)” value is 91.8%.
On to `CCNC1(C(N)=O)CCN(c2ncnc3c2nc(-c2ccccc2Cl)n3-c2ccc(Cl)cc2)CC1`, for which the “viability (% of control)” value is 63%.
`O=S(=O)(O)CCS`: the “viability (% of control)” value is 129%.
Turning to `Cc1nn(Cc2ccccc2Cl)c(C)c1CN(C)CC(O)COc1ccc(Cl)cc1` (stereo not given), the Potency is 16.6 µM (active).
